PubChem BioAssay (EPA / NIEHS)
Inconclusive results are not listed. Active and inactive are the calls of the source. The calls were made as follows, unless noted: active = hit-call score of the fitted dose curve at least 0.9, where 1 is the maximum; inconclusive = response in the unintended direction; inactive = score below 0.9.

Key:
[1] = target: Agonist Androgen Response Element (ARE), AR (gene 367) (UniProt P10275); test: OT_AR_ARELUC_AG_1440: Odyssey Thera (OT) 24-hour CHO-K1 Luciferase Assay for Agonist Androgen Response Element (ARE) (AID 2283379)
Agonist Androgen Response Element (ARE), AR (gene 367), sequence (P10275 whole entry, looked up): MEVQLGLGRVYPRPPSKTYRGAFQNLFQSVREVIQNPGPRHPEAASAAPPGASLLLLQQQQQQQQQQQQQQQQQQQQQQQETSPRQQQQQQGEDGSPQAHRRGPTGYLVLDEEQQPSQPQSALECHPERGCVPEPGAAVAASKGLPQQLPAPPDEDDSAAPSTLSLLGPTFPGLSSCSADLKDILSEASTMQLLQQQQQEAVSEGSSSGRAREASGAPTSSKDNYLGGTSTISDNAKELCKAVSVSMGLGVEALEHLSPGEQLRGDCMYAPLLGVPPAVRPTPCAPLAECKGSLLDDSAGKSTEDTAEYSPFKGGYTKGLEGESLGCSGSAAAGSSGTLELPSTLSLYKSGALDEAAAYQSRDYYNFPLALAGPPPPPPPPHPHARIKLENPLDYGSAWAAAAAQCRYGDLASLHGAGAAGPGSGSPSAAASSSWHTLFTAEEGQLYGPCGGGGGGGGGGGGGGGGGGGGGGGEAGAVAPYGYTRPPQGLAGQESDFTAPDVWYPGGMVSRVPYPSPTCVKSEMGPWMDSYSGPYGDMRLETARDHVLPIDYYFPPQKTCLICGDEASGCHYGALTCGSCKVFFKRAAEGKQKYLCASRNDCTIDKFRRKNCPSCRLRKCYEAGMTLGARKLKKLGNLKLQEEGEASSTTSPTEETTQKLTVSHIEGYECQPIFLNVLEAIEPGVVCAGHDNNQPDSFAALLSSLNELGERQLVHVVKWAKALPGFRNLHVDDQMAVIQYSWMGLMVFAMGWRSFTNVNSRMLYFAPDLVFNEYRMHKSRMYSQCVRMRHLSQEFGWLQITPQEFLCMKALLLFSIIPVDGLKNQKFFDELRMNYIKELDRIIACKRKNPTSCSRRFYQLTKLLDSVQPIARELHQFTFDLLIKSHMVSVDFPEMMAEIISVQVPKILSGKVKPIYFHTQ
In short: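 Luminescence increase above DMSO, read after a 24 h compound treatment of CHO-K1 cells expressing an androgen response element luciferase reporter, gives the single primary endpoint; concentration-response fitting used the positive direction.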

[2] = target: Estrogen receptor beta (Homo sapiens) (UniProt Q92731); test: OT_ER_ERbERb_1440: Odyssey Thera (OT) 24-hour HEK293T Protein-Complementation Assay for Estrogen Receptor-beta/-beta Homodimer (AID 2283380);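 also: fluorescence gain from ER beta LBD homodimer complementation read by laser scanning cytometry; scored as signal increase over DMSO baseline for both agonists and antagonists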
Estrogen receptor beta (Homo sapiens), sequence (Q92731 whole entry, looked up, the tested form may be a part): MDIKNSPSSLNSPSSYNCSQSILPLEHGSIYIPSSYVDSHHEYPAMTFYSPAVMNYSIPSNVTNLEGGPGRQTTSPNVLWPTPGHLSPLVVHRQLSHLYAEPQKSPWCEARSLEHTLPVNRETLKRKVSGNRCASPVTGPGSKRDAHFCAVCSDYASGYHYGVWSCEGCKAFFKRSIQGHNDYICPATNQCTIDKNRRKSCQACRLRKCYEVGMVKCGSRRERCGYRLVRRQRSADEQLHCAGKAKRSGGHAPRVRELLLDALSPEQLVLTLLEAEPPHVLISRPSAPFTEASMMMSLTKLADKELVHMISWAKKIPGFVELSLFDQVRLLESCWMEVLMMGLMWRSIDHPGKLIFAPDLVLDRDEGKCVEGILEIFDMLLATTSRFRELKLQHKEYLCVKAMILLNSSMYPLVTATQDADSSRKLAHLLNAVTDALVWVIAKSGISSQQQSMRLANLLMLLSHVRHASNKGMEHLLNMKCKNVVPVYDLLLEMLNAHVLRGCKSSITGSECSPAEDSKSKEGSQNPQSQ
In short: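 HEK293T cells stably expressing human ER-beta LBD (aa 310-547) PCA homodimer pair, dosed 24 h; formaldehyde-fixed, Draq5-stained. Readout: increase in nuclear (agonist) or nuclear plus cytoplasmic (antagonist) fluorescence intensity versus DMSO, gain-of-signal fitting.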

[3] = target: Estrogen receptor (Homo sapiens) (UniProt P03372); test: OT_ERa_GFPERaERE_0480: Odyssey Thera (OT) 8-hour HeLa Transcription Induction Assay for Estrogen Receptor (AID 2283381; active = hit-call score of the fitted dose curve at least 0.9, where 1 is the maximum; inactive = score below 0.9)
Estrogen receptor (Homo sapiens), sequence (P03372 whole entry, looked up): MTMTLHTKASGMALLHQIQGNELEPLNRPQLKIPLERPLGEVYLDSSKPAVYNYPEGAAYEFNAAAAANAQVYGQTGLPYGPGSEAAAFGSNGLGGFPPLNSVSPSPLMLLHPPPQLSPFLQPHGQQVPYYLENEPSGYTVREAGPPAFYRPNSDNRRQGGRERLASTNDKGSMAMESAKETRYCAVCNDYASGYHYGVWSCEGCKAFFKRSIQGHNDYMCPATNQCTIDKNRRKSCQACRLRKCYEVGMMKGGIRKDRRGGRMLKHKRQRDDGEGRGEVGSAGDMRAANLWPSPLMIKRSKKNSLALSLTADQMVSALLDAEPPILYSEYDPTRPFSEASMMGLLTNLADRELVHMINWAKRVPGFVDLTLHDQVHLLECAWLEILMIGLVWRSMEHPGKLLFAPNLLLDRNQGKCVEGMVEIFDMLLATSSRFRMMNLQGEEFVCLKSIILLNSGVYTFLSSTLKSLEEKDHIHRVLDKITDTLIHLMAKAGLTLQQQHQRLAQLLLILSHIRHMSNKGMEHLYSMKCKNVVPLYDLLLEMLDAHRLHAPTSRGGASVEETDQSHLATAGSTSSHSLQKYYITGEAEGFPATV
In short: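 Fluorescence microscopy with high-content image analysis measures ERE-driven GFP induction in HeLa cells at 8 h post-dose. Increases fitted against DMSO baseline.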

[4] = target: Estrogen receptor (Homo sapiens) (UniProt P03372); test: OT_ERa_GFPERaERE_0120: Odyssey Thera (OT) 2-hour HeLa Transcription Induction Assay for Estrogen Receptor (AID 2283382)
In short: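 Fluorescence-microscopy images of the GFP-ERα/ERE reporter, scored by high-content image algorithms, give the readout. HeLa exposure lasted 2 h, and only signal increase over DMSO was fitted.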

[5] = target: Retinoic acid receptor RXR-alpha (Homo sapiens) (UniProt P19793); test: OT_NURR1_NURR1RXRa_0480: Odyssey Thera (OT) 8-hour HEK293T Protein Complementation Assay for Nurr1/retinoid X receptor (RXR) (AID 2283385)
Retinoic acid receptor RXR-alpha (Homo sapiens), sequence (P19793 whole entry, looked up, the tested form may be a part): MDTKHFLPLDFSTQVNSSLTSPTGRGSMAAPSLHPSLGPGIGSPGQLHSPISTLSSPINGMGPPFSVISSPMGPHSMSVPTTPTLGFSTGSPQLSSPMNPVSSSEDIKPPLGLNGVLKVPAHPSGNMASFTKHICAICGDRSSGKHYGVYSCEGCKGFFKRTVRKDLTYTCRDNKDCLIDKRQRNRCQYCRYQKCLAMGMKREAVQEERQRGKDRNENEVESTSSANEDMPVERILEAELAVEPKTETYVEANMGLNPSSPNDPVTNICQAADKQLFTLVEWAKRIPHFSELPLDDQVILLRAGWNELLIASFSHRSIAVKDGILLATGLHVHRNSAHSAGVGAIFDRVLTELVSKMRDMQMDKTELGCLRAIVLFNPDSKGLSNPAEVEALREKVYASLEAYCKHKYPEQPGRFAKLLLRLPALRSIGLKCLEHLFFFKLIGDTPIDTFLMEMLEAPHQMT
In short: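 Interaction of Nurr1 with RXRα read as reconstituted reporter fluorescence in a HEK293T fragment-complementation system, 8 h post-treatment; increase over DMSO baseline analysed.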

[6] = target: Retinoic acid receptor RXR-alpha (Homo sapiens) (UniProt P19793); test: OT_NURR1_NURR1RXRa_1440: Odyssey Thera (OT) 24-hour HEK293T Protein Complementation Assay for Nurr1/retinoid X receptor (RXR) (AID 2283386)
In short: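 Gain in fluorescence, fitted relative to DMSO, reflects Nurr1–RXRα association in HEK293T cells after 24 h dosing. Bait and prey are each linked to a reporter-protein fragment that reassembles on interaction.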

[7] = target: Peroxisome proliferator-activated receptor gamma (Homo sapiens) (UniProt P37231); test: OT_PPARg_PPARgSRC1_0480: Odyssey Thera (OT) 8-hour Protein-Complementation Assay for Peroxisome Proliferator-activated Receptor Gamma / SRC-1 Co-activator (AID 2283387)
Peroxisome proliferator-activated receptor gamma (Homo sapiens), sequence (P37231 whole entry, looked up, the tested form may be a part): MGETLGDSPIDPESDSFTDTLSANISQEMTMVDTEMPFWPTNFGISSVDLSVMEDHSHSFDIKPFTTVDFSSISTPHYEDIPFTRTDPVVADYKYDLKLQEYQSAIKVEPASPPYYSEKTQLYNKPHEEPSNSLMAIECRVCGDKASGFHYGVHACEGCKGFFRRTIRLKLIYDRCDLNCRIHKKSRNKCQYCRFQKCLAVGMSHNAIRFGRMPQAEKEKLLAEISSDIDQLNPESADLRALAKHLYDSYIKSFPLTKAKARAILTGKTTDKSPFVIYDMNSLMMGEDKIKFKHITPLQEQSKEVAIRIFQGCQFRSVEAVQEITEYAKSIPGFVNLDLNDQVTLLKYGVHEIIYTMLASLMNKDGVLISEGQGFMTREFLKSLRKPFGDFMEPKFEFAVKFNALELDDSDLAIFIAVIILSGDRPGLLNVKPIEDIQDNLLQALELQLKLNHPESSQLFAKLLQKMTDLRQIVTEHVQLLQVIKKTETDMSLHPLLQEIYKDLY
In short: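 HEK293T transiently transfected with PPARg and SRC-1 fused to Venus YFP fragments, compounds 8 h at 37C. Fixed, Draq5-stained cells imaged; nuclear/cytoplasmic 488 nm fluorescence ratio over at least 350 cells per image; gain fitted versus DMSO.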

[8] = target: Peroxisome proliferator-activated receptor gamma (Homo sapiens) (UniProt P37231); test: OT_PPARg_PPARgSRC1_1440: Odyssey Thera (OT) 24-hour Protein-Complementation Assay for Peroxisome Proliferator-activated Receptor Gamma/ SRC-1 Co-activator (AID 2283388)
In short: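 HEK293T transiently transfected with PPARg/SRC-1 split-Venus YFP fusions 48 h before dosing, then treated 24 h at 37C. Fixed cells imaged; nuclear/cytoplasmic 488 nm fluorescence ratio, gain of signal versus DMSO.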

[9] = CEETOX_H295R_11DCORT: CeeTox H295R High-throughput Steroidogenesis Assay for 11-Deoxycortisol (11DCORT) (AID 2283432; active = hit-call score of the fitted dose curve at least 0.9, where 1 is the maximum; inactive = score below 0.9); conditions: actives raise or lower the signal
In short: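 H295R cells prestimulated 48 h with 10 uM forskolin, then exposed 48 h to chemical in 0.1% DMSO. 11-Deoxycortisol in medium quantified by HPLC-MS/MS after MTBE extraction; bidirectional fit versus DMSO. MTT viability read in same wells.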

[10] = CEETOX_H295R_OHPREG: CeeTox H295R High-throughput Steroidogenesis Assay for OH-Pregnenolone (OHPREG) (AID 2283434; active = hit-call score of the fitted dose curve at least 0.9, where 1 is the maximum; inactive = score below 0.9); conditions: actives raise or lower the signal
In short: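 Readout: HPLC-MS/MS of 17alpha-hydroxypregnenolone in medium after 48 h chemical exposure of H295R cells pretreated with forskolin. Values fitted bidirectionally relative to DMSO; chemicals reducing viability to 20–70% were retested after 10-fold dilution.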

[11] = CEETOX_H295R_OHPROG: CeeTox H295R High-throughput Steroidogenesis Assay for OH-Progesterone (OHPROG) (AID 2283435; active = hit-call score of the fitted dose curve at least 0.9, where 1 is the maximum; inactive = score below 0.9); conditions: actives raise or lower the signal
In short: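 Medium steroid levels read by LC-MS/MS after 48 h chemical treatment (0.1% DMSO) of human adrenal H295R cells that had been forskolin-primed (10 uM, 48 h). Gain or loss fitted against DMSO; MTT cytotoxicity checked per well.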

[12] = CEETOX_H295R_CORTIC: CeeTox H295R High-throughput Steroidogenesis Assay for Corticosterone (CORTIC) (AID 2283437; active = hit-call score of the fitted dose curve at least 0.9, where 1 is the maximum; inactive = score below 0.9;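 also: corticosterone secreted into medium quantified by mass spectrometry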); conditions: actives raise or lower the signal
In short: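 Steps: seed H295R, adhere overnight; 10 uM forskolin 48 h; replace with chemical (0.1% DMSO) 48 h; extract medium with MTBE; quantify corticosterone by HPLC-MS/MS; score bidirectionally vs DMSO.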

[13] = CEETOX_H295R_CORTISOL: CeeTox H295R High-throughput Steroidogenesis Assay for Cortisol (AID 2283438; active = hit-call score of the fitted dose curve at least 0.9, where 1 is the maximum; inactive = score below 0.9;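 also: cortisol secreted into medium quantified by LC-MS/MS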); conditions: actives raise or lower the signal
In short: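 Cortisol measured by HPLC-MS/MS after MTBE extraction of medium from H295R cells exposed 48 h to chemical (0.1% DMSO), following 48 h prestimulation with 10 uM forskolin. Viability assessed by MTT in the same wells.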

[14] = CEETOX_H295R_DOC: CeeTox H295R High-throughput Steroidogenesis Assay for DOC (AID 2283439; active = hit-call score of the fitted dose curve at least 0.9, where 1 is the maximum; inactive = score below 0.9); conditions: actives raise or lower the signal
In short: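 11-Deoxycorticosterone quantified in medium by MTBE extraction and HPLC-MS/MS after 48 h chemical exposure (0.1% DMSO) of forskolin-primed (10 uM, 48 h) H295R cells. Same-well MTT viability; data fitted bidirectionally against DMSO.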

[15] = target: Bile acid receptor (Homo sapiens) (UniProt Q96RI1); test: OT_FXR_FXRSRC1_0480: Odyssey Thera (OT) 8-hour HEK293T Protein-Complementation Assay for Farnesoid X receptor/SRC-1 Co-activator (AID 2283383)
Bile acid receptor (Homo sapiens), sequence (Q96RI1 whole entry, looked up, the tested form may be a part): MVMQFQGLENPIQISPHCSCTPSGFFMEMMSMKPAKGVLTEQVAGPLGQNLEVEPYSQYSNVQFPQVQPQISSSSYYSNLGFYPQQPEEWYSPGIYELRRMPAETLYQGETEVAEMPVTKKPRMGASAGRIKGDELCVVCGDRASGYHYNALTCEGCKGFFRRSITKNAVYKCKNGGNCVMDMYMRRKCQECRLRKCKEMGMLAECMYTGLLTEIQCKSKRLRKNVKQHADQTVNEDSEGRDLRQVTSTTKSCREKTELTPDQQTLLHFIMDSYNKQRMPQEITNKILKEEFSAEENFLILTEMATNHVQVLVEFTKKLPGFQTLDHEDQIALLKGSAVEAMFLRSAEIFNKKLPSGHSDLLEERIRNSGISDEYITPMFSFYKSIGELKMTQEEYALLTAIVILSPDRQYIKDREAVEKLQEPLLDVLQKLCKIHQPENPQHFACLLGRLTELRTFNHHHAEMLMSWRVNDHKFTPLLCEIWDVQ
In short: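 Binding of FXR to coactivator SRC-1 was read as fluorescence from a reconstituted split reporter in HEK293T cells, 8 h after chemical addition. Only increases in signal versus DMSO were fit.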

[16] = target: Bile acid receptor (Homo sapiens) (UniProt Q96RI1); test: OT_FXR_FXRSRC1_1440: Odyssey Thera (OT) 24-hour HEK293T Protein-Complementation Assay for Farnesoid X receptor/SRC-1 Co-activator (AID 2283384)
In short: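 Protein-fragment complementation: FXR and SRC-1 fused to reporter fragments that reassemble on interaction, read by fluorescence intensity. Human HEK293T cells measured 24 h post-dose; positive-direction fit versus DMSO.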

Measured: AC50

Cc1c(C(=O)c2c[nH]n(C)c2=O)ccc(S(C)(=O)=O)c1C1=NOCC1
inactive: [1] | [2] | [3] | [4] | [5] | [6] | [7] | [8]

CCCCC(CC)COC(=O)/C=C/c1ccc(OC)cc1 (stereo not given)
inactive: [1] | [3] | [4] | [5] | [6] | [8]

CCCCCCCCCC[N+](C)(CCCCCCCCCC)CCC[Si](OC)(OC)OC
active: [3] 24.1 µM | [4] 81.9 µM | [5] 11.7 µM | [6] 11.6 µM
inactive: [2] | [7] | [8]

O=C(O)c1cc(O)c2ccccc2c1O
inactive: [2] | [5] | [6] | [9] | [10] | [11] | [12] | [13]
active: [3] 18.1 µM | [4] 25.4 µM | [7] 73.7 µM | [8] 73.2 µM | [14] 0.445 µM

CCOC(=O)c1ccccc1C
inactive: [3] | [4] | [15] | [5] | [6] | [7] | [8]
active: [2] 29.4 µM

CCOC(=O)C1=NOC(c2ccccc2)(c2ccccc2)C1
inactive: [2] | [3] | [4] | [15] | [16] | [5] | [6] | [7] | [8]

CCCCCCCCC(CO)CCCCCC (stereo not given)
inactive: [2] | [3] | [15] | [16] | [6] | [7] | [8]
active: [4] 17.7 µM

CCCCCCCCCC(C)=O
inactive: [1] | [2] | [3] | [4] | [7] | [8]

CCCCNS(=O)(=O)c1ccccc1
inactive: [2] | [3] | [4] | [15] | [16] | [7] | [8]

CC(C)(C)C1CCC(=O)CC1
inactive: [2] | [3] | [4] | [15] | [16] | [5] | [6] | [7] | [8]

CN(C)Cc1cc(CN(C)C)c(O)c(CN(C)C)c1
inactive: [1] | [3] | [4] | [16] | [6] | [7] | [8]

CCc1cccc(C)c1N
inactive: [1] | [3] | [4] | [5] | [6] | [7] | [8]
